This note sets out measurements from PubChem BioAssay AID449762 (Southern Research Specialized Biocontainment Screening …, 2010).

Out of some 330,000 compounds screened, about 1,900 (0.58%) were called active. About 4% were inconclusive and are not listed. The list is a sample of the results. Entries with a potency or affinity are not part of this list. Values without a mark were called inactive. Cut-off read from the data, not from the text of the source: inconclusive = inhibition above about 70% without an active follow-up result; inactive = below that.

The test in a line: M. tuberculosis growth inhibition, HTS (AID 449762).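 Note: bacterial growth assessed after seven days of incubation.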 Particulars: M. tuberculosis H37Rv growth inhibition, 7H9 media; at 25 µM; hits give high values.
On to `CCS(=O)(=O)Nc1ccc(C2=NN(C(=O)c3ccco3)C(c3cccc(F)c3)C2)cc1` (configuration not stated), for which the inhibition was 23.2%.
As for `COc1ccc(COC(=O)Nc2cc3c(C(F)(F)F)nn(C)c3s2)cc1`, the figure is -0.32%; as for `Cn1nc(C(F)(F)F)c2cc(NC(=O)OCc3ccc(F)cc3)sc21`, 10.2%.
Turning to `CC1CCC(NC(=O)c2ccc(NS(=O)(=O)c3ccc4[nH]c(=O)[nH]c4c3)cc2)CC1` (configuration not stated), the inhibition was -6.1%.
As for `CC1(c2nnc(-c3ccccc3)o2)CC(c2ccc([N+](=O)[O-])cc2)=NO1` (configuration not stated), the figure is -0.65%; as for `COC(=O)c1ccc(NC(=O)c2ccc[n+]([O-])c2)cc1`, -4.13%.
In the case of `c1ccc2nc3c(nc2c1)OCC1CCCCN31` (configuration not stated), the inhibition is 3.14%.
As to `CC1(C(=O)N(CC(=O)NC2CCCC2)Cc2ccc(Cl)cc2)CC(=O)N=C2C=CC=CN21` (configuration not stated), the inhibition was -2.69%.
With `Cc1ccccc1NC(=O)NC(N)=O`, the inhibition was -2.65%.
With `Cc1ccc(-c2csc(/C(C#N)=C/Nc3ccc4c(c3)OCCO4)n2)cc1`, the inhibition was 7%.
To `CCN(CC)CCOC(=O)c1ccc(N/C=C(/C#N)c2nc(-c3cc4ccccc4oc3=O)cs2)cc1` belongs 9.42%; to `Cc1cc(CN(C)C(=O)c2ccc3nc(Cc4ccccc4F)oc3c2)n[nH]1`, -6.04%.
Consider `Cc1cccc(C(=O)OCC(=O)N(C)CC(=O)Nc2ccc(Cl)c(C(F)(F)F)c2)c1`, for which the inhibition is 1.53%.
In the case of `Cc1ccc(-c2cc(C(=O)N3CCOCC3)no2)cc1`, the inhibition was 6.22%.
To `CNC(=O)c1cccnc1Nc1cccc(C(F)(F)F)c1` belongs -4.06%; to `O=C(O)c1cccnc1Nc1cccc(C(F)(F)F)c1`, -0.01%; to `Cc1ccc(C(=O)N(CC(=O)NC2CCCC2)c2cccc(F)c2)s1`, 9.2%.
Take `CN(C)CCCNC(=O)c1ccc(-c2cc(O)c3ncccc3c2)cc1`: the inhibition is 3.92%.
As for `CN1CCN(c2cc(-c3cc(O)c4ncccc4c3)ccn2)CC1`, the figure is 28.5%.
With `CC1(c2cccc(Br)c2)NC(=O)N(CC(=O)NC2CCCCC2)C1=O` (configuration not stated), the inhibition was 3%.
As for `CCCCN1C(=O)c2ccc(C(=O)OCC(=O)NCCc3ccc(S(N)(=O)=O)cc3)cc2C1=O`, the figure is -4.61%; as for `O=C(NCC(c1cccs1)N1CCOCC1)c1ccc([N+](=O)[O-])cc1` (configuration not stated), 2.63%; as for `O=C(NCC(c1cccs1)N1CCOCC1)c1cccc([N+](=O)[O-])c1` (configuration not stated), -5.61%.
Take `CCOc1ccc(NC(=O)CN(C)C(=O)Cc2ccsc2)cc1OCC`: the inhibition was -3.21%.
To `CCOC(=O)Cn1cnc2c(nnn2-c2ccc(OC)cc2)c1=O` belongs -2.34%; to `CCOc1cc(/C=C2\N=C(C)OC2=O)cc(Cl)c1OCC(=O)OC`, -3.74%.
To `O=C(C1CCCN1S(=O)(=O)c1cccc2nsnc12)N1CCCCCC1` (configuration not stated) belongs 2.56%; to `Cc1nnc(SCC(=O)NCc2ccc(F)cc2)[nH]c1=O`, 0.54%; to `O=S(Cc1ccc(Br)cc1)Cc1nnc(SCc2c(Cl)cccc2Cl)n1-c1ccccc1` (configuration not stated), -2.91%.
As for `O=S(Cc1ccc(Br)cc1)Cc1nnc(SCc2ccc(Br)cc2)n1-c1ccccc1` (configuration not stated), the inhibition was 57%.
As for `CCOC(=O)c1ccc(S(=O)(=O)NNC(=O)Cc2csc(C)n2)cc1`, the figure is 1.7%; as for `CCOc1ccc(CCNC(=O)c2cccc(S(=O)(=O)N3CC(C)OC(C)C3)c2)cc1OCC` (configuration not stated), 2.57%; as for `CC(=O)Nc1ccc(N2CCN(c3ccc(C(F)(F)F)cn3)CC2)nc1`, 17.9%.
To `CC(C)(C)C(=O)Nc1ccc(N2CCN(c3ccc(C(F)(F)F)cn3)CC2)nc1` belongs -0.97%; to `c1ccc(OCCCCn2cnc3ccccc32)cc1`, 4.06%.
With `c1ccc2c(c1)ncn2CCCOc1ccc2c(c1)CCC2`, the inhibition was 68.5%.
Turning to `O=C(O)CCCC(=O)N1N=C(c2ccccc2)CC1c1ccc2nccnc2c1` (configuration not stated), the inhibition is 0.01%.
To `O=C(N/C(=C\c1cccc([N+](=O)[O-])c1)C(=O)N1CCCCC1)c1cccs1` belongs -1.22%; to `COCC(=O)NC(c1ccccc1)c1ccccc1`, 1.57%.
As for `O=C(c1c[nH]c2ccccc12)C(O)C(c1ccccc1)N1CCOCC1` (configuration not stated), the inhibition is -0.62%.
For the molecule `CCN1CCN(C(c2ccc(OC)cc2)C(O)C(=O)c2c[nH]c3ccccc23)CC1` (configuration not stated), the inhibition is 1.81%.
As for `CCOc1ccccc1C(C(=O)NC1CCCCC1)N(C(=O)c1csnn1)C1CC1` (configuration not stated), the figure is -6.88%; as for `CC1(C)CC(=O)c2c(O)cc(OCc3ccc([N+](=O)[O-])cc3)cc2O1`, 8.3%.
As for `COC(=O)c1ccc(COc2cc(O)c3c(c2)OC(C)(C)CC3=O)cc1`, the figure is 20.4%; as for `N=C(c1ccc([N+](=O)[O-])cc1)N1CCCCC1`, 8.06%; as for `O=C1CCN(Cc2ccccc2)CCN1CCSc1ccccc1`, -0.68%.
As for `CCOc1ccccc1N(CC(=O)Nc1ccc2c(c1)OCO2)S(C)(=O)=O`, the figure is -15.7%.
Consider `O=C(Nc1cc(-c2nc3ncccc3o2)ccc1Cl)c1ccc([N+](=O)[O-])o1`, for which the inhibition was -1.99%.
As for `COc1ccc(C(=O)Nc2cccc(-c3nc4ncccc4o3)c2C)cc1`, the inhibition is 2.93%.
`COc1ccc(N2C(=O)C3C4c5ccccc5C(C=Nc5ccc(C)cc5C)(c5ccccc54)C3C2=O)cc1` (configuration not stated): the inhibition is 36.6%.
As for `COc1ccc(N2C(=O)C3C(C2=O)C3(c2ccccc2)c2ccccc2)cc1` (configuration not stated), the figure is 1.86%; as for `Cn1c(=O)c2c(nc3n2CC(O)CN3c2ccc(O)cc2)n(C)c1=O` (configuration not stated), -2.83%.
As for `CCc1cccc2c(C(=O)COC(=O)c3ccccc3)c[nH]c12`, the figure is 0.69%; as for `CCc1cccc2c(=O)c(C(=O)NCCN3CCOCC3)c[nH]c12`, -3.32%.
As for `CCc1cccc2c(C(=O)COC(=O)c3ccc(O)cc3)c[nH]c12`, the inhibition is -5.92%.
To `CCc1cccc2c(C(=S)N3CCOCC3)c[nH]c12` belongs 3.01%; to `O=C(NCc1ccccc1)c1cccc(Br)n1`, 2.81%.
On to `CC(C)n1cc(CNC(=O)C2CCC(=O)N(Cc3ccccc3F)C2)cn1` (configuration not stated), for which the inhibition was 5.12%.
As for `COCCN(C(=O)c1cccc(N2C(=O)CCC2=O)c1)c1nc(-c2ccc([N+](=O)[O-])cc2)cs1`, the figure is 31.4%.
To `O=C(OCc1ccc([N+](=O)[O-])cc1)C1CC(=O)N(Cc2ccccc2)C1` (configuration not stated) belongs 6.8%; to `Cc1cc(C)n(CCC(=O)N=Nc2c(O)[nH]c3ccccc23)n1`, 3.85%.
To `CCC1CCCCN1CCCNC(=O)CSc1nc2nc(C)c(Cc3ccccc3Cl)c(C)n2n1` (configuration not stated) belongs 4.72%; to `Cc1ccc(N2CCN(/N=C/C(Cl)=C/c3ccccc3)CC2)cc1`, 4.03%; to `COc1ccccc1N1CCN(/N=C\c2ccccc2)CC1`, 4.03%.
Take `Cc1c(C(=O)Nc2ccc3c4c(cccc24)CC3)cccc1[N+](=O)[O-]`: the inhibition is 27.6%.
Turning to `O=C(Nc1ccc2c3c(cccc13)CC2)c1cccc([N+](=O)[O-])c1`, the inhibition was -7.19%.
To `COc1ccc(-c2cc(C)no2)cc1S(=O)(=O)N1CCN(C(=O)c2ccco2)CC1` belongs -7.17%; to `CC(C)Cc1ccc(C(C)C(=N)N)cc1` (configuration not stated), 6.85%.
As for `COc1ccc(CCN=C(N)C(C)c2ccccc2)cc1OC` (configuration not stated), the figure is -10.7%; as for `CCOC(=O)c1c(-c2ccc(OC)cc2)csc1NC(=O)CSc1ccccc1`, 3.36%; as for `CCOC(=O)c1c(-c2ccc(Cl)cc2)csc1NC(=O)CNCc1ccco1`, 3.78%.
As to `COC(=O)c1c(NC(=O)C(C)C)sc(C(=O)N2CCOCC2)c1C`, the inhibition was -8.29%.
Consider `COC(=O)c1c(NC(C)=O)sc(C(=O)N2CCOCC2)c1C`, for which the inhibition is 2.88%.
As to `S=C(NCc1ccncc1)Nc1cc(Cl)cc(Cl)c1`, the inhibition is 69.9%.
To `O=C(CCc1nnc(CCCc2ccccc2)o1)NCCc1ccccc1` belongs 3.96%.
Regarding `CN(C(=O)CCc1nnc(-c2ccc(-c3ccccc3)cc2)o1)C1CCOCC1`, the inhibition is -8.56%.
To `COC(c1ccccc1)c1nnc(CCC(=O)N(C)CCCC2CCCC2)o1` (configuration not stated) belongs 3.33%; to `O=C(CCc1nnc(CCCCc2ccccc2)o1)NCCC1CCCCO1` (configuration not stated), -2.58%.
To `COc1ccc(C2=CSC3=NCCN23)cc1` belongs 4.38%.
As for `CCC(=NCc1cccnc1)c1c(O)n(Cc2ccccc2)c(=O)[nH]c1=O`, the figure is -0.2%; as for `COc1ccc(NC(=O)Cn2c(=O)n(-c3ccccc3)c(=O)c3oc4ccccc4c32)c(OC)c1`, -0.2%.
`CC1(C)CC(=O)CC(=Nc2ccc(C(=O)O)cc2)C1`: the inhibition is 2.32%.
As to `COc1ccc(OC)c(C(c2nnnn2Cc2ccccc2)N2CCN(C)CC2)c1` (configuration not stated), the inhibition is 5.62%.
As for `Cc1ccc(CN2CCN(/N=C\c3cccc([N+](=O)[O-])c3)CC2)cc1`, the figure is 55.9%.
As for `O=[N+]([O-])c1cc(/C=N/N2CCCCC2)ccc1Cl`, the inhibition was 1.34%.
Turning to `Nc1c2c(nc3ccn(-c4ccccc4)c(=O)c13)CCCCC2`, the inhibition is 3.82%.
To `Nc1c2c(nc3ccccc13)CCC2` belongs -1.89%.
To `CCNC(=O)c1nc[nH]c1C(=O)NCC` belongs -0.32%; to `COc1ccc2c(c1OC)C(=O)N1c3ccccc3COC21` (configuration not stated), -4.65%; to `CC1CC(C)CN(C(=O)c2cc3c(=O)n4ccccc4nc3s2)C1` (configuration not stated), 9.39%.
As for `COc1cccc(CNS(=O)(=O)c2cccc(S(=O)(=O)N3CCOCC3)c2)c1`, the figure is 5.34%; as for `COc1ccccc1C1CC(c2ccc(Cl)cc2Cl)Nc2nc(N)nn21` (configuration not stated), -6.06%.
